In the supplement of paper PMC7380943:

system: CLZ3 (HCA2 human fibroblast dual HR-NHEJ reporter); test: HR repair efficiency (tdTomato+ cells) relative to control (log10 fold); higher = more homologous recombination; conditions: 5 µM; doxycycline 0.5 ug/mL
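Note: compound given one day before doxycycline, which switches on I-SceI endonuclease expression to create double-strand breaks within the integrated reporter.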

| SMILES | HR repair efficiency (log10) |
| --- | --- |
| COc1cc(CCC(C)=O)ccc1O [Zingerone] | 0.257 |
| C=C1CC[C@@H]2[C@](C)(CO)[C@H](O)CC[C@@]2(C)[C@H]1C/C=C1\C=COC1=O [Dehydroandrographolide] | 0.116 |
| O=C(O)C1=CO[C@@H](O[C@@H]2O[C@H](CO)[C@@H](O)[C@H](O)[C@H]2O)[C@@H]2C(CO)=CC[C@H]12 [Geniposidic acid] | -0.00169 |
| CC(C)=CCC[C@](C)(O[C@@H]1O[C@H](CO)[C@@H](O)[C@H](O)[C@H]1O)[C@H]1CC[C@]2(C)[C@@H]1[C@H](O)C[C@@H]1[C@@]3(C)CC[C@H](O)C(C)(C)[C@@H]3[C@@H](O[C@@H]3O[C@H](CO)[C@@H](O)[C@H](O)[C@H]3O[C@@H]3OC[C@@H](O)[C@H](O)[C@H]3O)C[C@]12C [Notoginsenoside R1] | 0.0156 |
| CC1(C)CC[C@]2(C(=O)O)CC[C@]3(C)C(=CC[C@@H]4[C@@]5(C)CC[C@H](O)C(C)(C)[C@@H]5CC[C@]43C)[C@@H]2C1 [Oleanolic Acid] | 0.133 |
| COc1cc(C2Oc3cc([C@H]4Oc5cc(O)cc(O)c5C(=O)[C@@H]4O)ccc3OC2CO)ccc1O (some centres undefined) [Silymarin Ⅱ] | -0.127 |
| COc1cc2ccc(=O)oc2cc1O [Scopoletin] | -0.177 |
| COc1cc(OC)c2ccc(=O)oc2c1 [Citropten] | 0.0946 |
| O=c1c(O[C@@H]2O[C@H](CO)[C@@H](O)[C@H](O)[C@H]2O)c(-c2ccc(O)c(O)c2)oc2cc(O)cc(O)c12 [Isoquercitrin] | 0.0777 |
